Assay results from the supplement of paper PMC6555819.

Legend:
Assay in all cases: PBM binding z-score (relative to random genomic background probes); higher = stronger binding; sequences stand for … in GC…GCGATTGACAGCGTAGAATGAAGG
[1] = tested on: FXR:RXRa (NR concentration 270 nM, RXRa partner concentration 90 nM)
Outline: (§1)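 Regression normalization was applied to scanned fluorescence from custom Agilent 4×180K protein-binding microarrays. Before scanning, arrays were incubated 1 h with ligand-free nuclear receptor dimers, and binding was detected with antibodies against each partner (one per run). Binding z-scores use the random background probes as reference.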

[2] = tested on: LXRa:RXRa (NR concentration 270 nM, RXRa partner concentration 90 nM)
Outline: as §1

[3] = tested on: LXRa homodimer (NR concentration 270 nM)
Outline: as §1

[4] = tested on: LXRb:RXRa (NR concentration 270 nM, RXRa partner concentration 90 nM)
Outline: as §1

[5] = tested on: LXRb homodimer (NR concentration 270 nM)
Outline: as §1

[6] = tested on: PPARa:RXRa (NR concentration 270 nM, RXRa partner concentration 90 nM)
Outline: as §1

[7] = tested on: PPARg:RXRa (NR concentration 180 nM, RXRa partner concentration 90 nM)
Outline: as §1

[8] = tested on: PPARg:RXRa 270nM:90nM, anti-RXR (NR concentration 270 nM, RXRa partner concentration 90 nM)
Outline: as §1

[9] = tested on: PPARg:RXRa 30nM:10nM, anti-RXR (NR concentration 30 nM, RXRa partner concentration 10 nM)
Outline: as §1

[10] = tested on: PPARg:RXRa 90nM:30nM, anti-RXR (NR concentration 90 nM, RXRa partner concentration 30 nM)
Outline: as §1

[11] = tested on: PPARg:RXRa DBDmut IVT, anti-RXR (DBD mutation: RXRa K156A/R161A, NR concentration 270 nM, RXRa partner concentration 90 nM)
Outline: as §1

[12] = tested on: PPARg:RXRa IVT, anti-PPARg (NR concentration 270 nM, RXRa partner concentration 90 nM)
Outline: as §1

[13] = tested on: PPARg DBDmut IVT, anti-PPARg (DBD mutation: PPARg1 K132A/R137A, NR concentration 270 nM)
Outline: as §1

[14] = tested on: PPARg homodimer (NR concentration 180 nM)
Outline: as §1

[15] = tested on: PXR:RXRa (NR concentration 270 nM, RXRa partner concentration 90 nM)
Outline: as §1

[16] = tested on: PXR homodimer (NR concentration 270 nM)
Outline: as §1

[17] = tested on: RARa:RXR (NR concentration 270 nM, RXRa partner concentration 90 nM)
Outline: as §1

[18] = tested on: RARa homodimer (NR concentration 270 nM)
Outline: as §1

[19] = tested on: RARb:RXRa (NR concentration 270 nM, RXRa partner concentration 90 nM)
Outline: as §1

Sequence	PBM binding z-score [1]	PBM binding z-score [2]	PBM binding z-score [3]	PBM binding z-score [4]	PBM binding z-score [5]	PBM binding z-score [6]	PBM binding z-score [7]	PBM binding z-score [8]	PBM binding z-score [9]	PBM binding z-score [10]	PBM binding z-score [11]	PBM binding z-score [12]	PBM binding z-score [13]	PBM binding z-score [14]	PBM binding z-score [15]	PBM binding z-score [16]	PBM binding z-score [17]	PBM binding z-score [18]	PBM binding z-score [19]
ATATGTAGGTTAGGGCCATTCAGAAAGTAGGGAA	0.671	0.708	0.2	0.722	0.503	2.71	3.6	3.2	1.06	2.58	6.52	5.91	1.97	1.54	0.501	0.512	0.535	0.865	1.35
CGAGCTAGGTCAAAGGACAGTGAAAGGCGACGTA	4.09	2.67	-0.157	1.53	-0.726	3.86	5.44	6.04	3.68	5.95	3.53	3.85	-0.971	1.2	1.01	-0.591	2.39	-0.312	4.04
CGAACTAGGTCACCGGGACAGTGAAGAGGTTGGA	4.89	2.78	-0.0882	1.89	-0.502	5.58	9.04	7.34	5.02	7.12	7.85	9.13	0.892	2.28	1.79	-0.271	3.2	0.436	4.33
ATATGTACGTTAGGGTCATTCAGAAAGTAGGGAA	4.38	3.61	0.485	3.96	1.15	4.77	2.68	2.97	1.27	2.07	0.518	2.04	1.66	2.39	4.47	1.32	4.93	1.08	3.1
CGAACTAGCTCAAAGGACAGTGAAAGGCGACGTA	-0.37	-0.67	-0.493	-0.766	-0.633	0.188	1.06	2.13	0.533	1.99	-0.134	-0.285	-0.415	0.163	-0.639	-0.457	-0.276	0.225	0.694
ATATGTATGTTAGGGTCATTCAGAAAGTAGGGAA	4.58	3.8	1.34	4.19	1.46	4.84	4.3	3.99	1.85	3.4	2.61	3.27	2.23	2.64	4.24	1.37	4.82	1.45	3.15
CTAACTAGGTCAAAGGACAGTGAAAGGCGACGTA	3.68	2.75	0.132	1.85	-0.0221	5.86	10.8	9.18	9.63	10.2	8.56	8.84	1.86	1.28	1.19	-0.0818	2.41	0.599	4.07
ATATGTCGGTTAGGGTCATTCAGAAAGTAGGGAA	4.73	3.97	1.11	4.09	2.21	4.78	3.57	3.71	1.57	3.07	2.03	3.18	2.25	3.91	4.88	2.06	5.07	1.86	3.32
